Only some compounds are listed: those with a hit (about 10% of all), similar ones and a draw of the others.
KB-V1 MDR tox: KB-V1 MDR subline cytotoxicity; KB-V1 MDR cells viability, CellTiter-Glo, 72 h; Potency, µM (top dose mostly 46.1 µM), usual class: cytotoxic; 3.4% of 400,000 active; also: % is scaled to controls: 0 for no effect and ±100 for the full control effect; nearly all actives have a fitted effect of over 60% in size
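Potencies derive from concentration-effect curves fitted to normalized luminescence (CellTiter-Glo) of KB-V1 cells treated for 72 h at 37 degrees C in phenol-red-free DMEM containing 10% FBS.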
VP16 counter: counter-screen for ROR gamma inhibitors: Gal4-VP16 reporter; Drosophila S2 Gal4-VP16 UAS-luciferase, luminescence, 20 h; Potency, µM (doses to about 53.6 µM), without a hit: at the highest dose activity, negative = inhibition, actives largely listed as inhibitors; 3.5% of 310,000 active; AID 2546;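 also: Gal4-VP16 expression switched on by copper sulfate through the metallothionein promoter; % is scaled to controls: 0 for no effect and ±100 for the full control effect; nearly all actives have a fitted effect of over 50% in size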
SW480 rereplic: DNA re-replication induction in SW480 cells. SW480 DNA re-replication, Hoechst DNA content imaging, 48 h. Potency, µM (titrated, usually from 46.1 µM), inactives show at the top dose re-replication activation, usual class: activators. 1.8% of 340,000 active. AID 624297; also: % of control where 0% means no effect; nearly all actives have a fitted effect of over 55% in size
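Hoechst fluorescence of nuclei (405 nm excitation, 500-530 nm emission) measured by plate-scanning imager after 48 hr compound exposure at 37 C; re-replication scored as increased number of nuclei with elevated intensity.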
RORg inh: inhibitors of mouse ROR gamma transcriptional activity; AID 2551; Potency, µM (titrated, usually from 53.6 µM), inactives show at the top dose activity change, negative = inhibition, most hits filed as inhibitors; Drosophila S2 Gal4-RORgamma UAS-luciferase reporter, 20 h; 5.4% of 310,000 active; P51450; also: % is scaled to controls: 0 for no effect and ±100 for the full control effect; nearly all actives have a fitted effect of over 60% in size
Target sequence (P51450 whole entry, looked up, the tested form may be a part): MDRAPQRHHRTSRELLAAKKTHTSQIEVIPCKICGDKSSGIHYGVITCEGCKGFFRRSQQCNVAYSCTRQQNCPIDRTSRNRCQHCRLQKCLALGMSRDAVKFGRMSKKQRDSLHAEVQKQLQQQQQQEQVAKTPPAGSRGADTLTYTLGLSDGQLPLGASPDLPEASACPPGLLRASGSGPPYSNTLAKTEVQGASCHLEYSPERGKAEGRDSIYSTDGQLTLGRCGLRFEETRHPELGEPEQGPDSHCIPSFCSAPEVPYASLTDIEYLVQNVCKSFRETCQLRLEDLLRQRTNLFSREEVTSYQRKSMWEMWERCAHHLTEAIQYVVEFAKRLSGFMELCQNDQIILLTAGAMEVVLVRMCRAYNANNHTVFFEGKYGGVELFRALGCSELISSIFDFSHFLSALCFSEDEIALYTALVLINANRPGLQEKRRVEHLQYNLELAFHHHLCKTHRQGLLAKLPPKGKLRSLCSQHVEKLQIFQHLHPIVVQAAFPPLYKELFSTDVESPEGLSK
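Luminescence from a UAS-regulated Photinus luciferase reporter in stably transfected Drosophila Schneider cells is measured; decreased signal marks ROR gamma inhibition. Fusion expression is induced by 700 uM copper sulfate for 20 hr.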
MCF10A rereplic: DNA re-replication induction in MCF 10a cells. MCF 10A DNA re-replication, Hoechst nuclear intensity, 48 h. Potency, µM (titrated, usually from 46.1 µM), without a hit: top-dose activity, positive = re-replication, most hits filed as activators. 2.9% of 350,000 active; also: % of control where 0% means no effect; nearly all actives have a fitted effect of over 50% in size
KB-3-1 cytotox: KB-3-1 parental cell cytotoxicity; KB-3-1 viability, CellTiter-Glo ATP luminescence, 72 h; 1.4% of 400,000 active; Potency, µM (series often up to 46.1 µM), usual class: cytotoxic; AID 1347075; also: % is scaled to controls: 0 for no effect and ±100 for the full control effect; nearly all actives have a fitted effect of over 60% in size
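Cells are dispensed, compounds pinned in, plates held at 37 °C for 72 h, then CellTiter-Glo is added and luminescence read after 10 minutes. Cell line: parental KB-3-1 in phenol-red-free DMEM, 10% FBS.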
Starred values were filed as active, the others as inactive; i = inactive; ? = inconclusive; . = not tested or not shown; ! = not confirmed by another sample; [ ] = another dose, or the depositor's remark. Calls follow the shape of the dose curve; as a rule, active = well fitted curve in the direction sought with a large enough effect; inconclusive = small, poorly fitted or top-dose-only effect, or another doubt; inactive = no such curve, though single readings can be large; an effect the other way counts as inactive or inconclusive. Potency is read from the fitted curve at half-maximal effect.

SMILES | KB-V1 MDR tox | VP16 counter | SW480 rereplic | RORg inh | MCF10A rereplic | KB-3-1 cytotox
CC(C)c1cc(N2CCN(C(=O)c3ccco3)CC2)n2c(nc3ccccc32)c1C#N | i | 3% | 29% | -27% | 23µM* | i
S=C(NCC1CCCO1)Nc1cc(Cl)c(Cl)cc1Cl (centres undefined) | i | 18µM* | i[1.84 µM] | 3.2µM* | -11% | i
COC(=O)c1ccc2c(=O)n(-c3ccc(OC)cc3)c(=S)[nH]c2c1 | ? | 5.6µM* | -6% | 2.8µM* | 0% | i
Cc1ccc(O)c(C(=O)CC(=O)c2cccc(F)c2)c1 | ? | 7.1µM* | 9% | 7.9µM* | ? | ?
c1ccc2sc(Nc3nc4cc5c(cc4s3)OCO5)nc2c1 | i | -10% | ? | -3% | 18µM* | i
COc1ccc(-n2nnnc2SCC(=O)NCCc2ccc(OC)c(OC)c2)cc1 | 8.2µM* | -4% | 13% | ? | -7% | i
N#Cc1ccc(C(=O)N2CCCC(c3cc(C(=O)NCc4cccnc4)no3)C2)cc1 (centres undefined) | i | . | . | . | . | i
Cc1ccccc1C(=O)NC1CCN(Cc2nnnn2Cc2ccccc2)CC1 | ? | . | -7% | 4%[0.365 µM] | 6% | i
O=C(NNC(=O)c1ccccc1OCc1ccccc1)c1ccccc1O | i | 11µM* | ? | 6.3µM* | 0% | ?
Cn1c(=O)c2c(nc(NCc3ccccc3)n2Cc2ccccc2)n(C)c1=O | i | . | . | . | . | i
Cc1c(C(=O)NCc2ccc(C(C)C)cc2)sc(=O)n1Cc1ccc(S(=O)(=O)N(C)C)cc1 | 2.6µM* | . | . | . | . | ?
O=C(CN1C(=O)c2ccccc2C1=O)C(O)CN1C(=O)c2ccccc2C1=O (centres undefined) | i | . | . | . | . | i
Cc1ccc2ncc3c(-c4ccc(F)cc4)nn(-c4cccc(F)c4)c3c2c1 | i | . | . | . | . | i
CNS(=O)(=O)c1cccc(C(=O)OCC(=O)c2cc(C)n(-c3ccc4c(c3)OCO4)c2C)c1 | ? | 6% | -2% | 1% | 1% | ?
Cc1nc(N2CCOCC2)c2nc(-c3ccccc3)n(CCN3CCCCC3)c2n1 | . | 2% | . | -12% | . | .
O=C(Nc1ccc(F)cc1)N(Cc1cccs1)Cc1cc2cc3c(cc2[nH]c1=O)OCO3 | ? | -13% | -10% | ? | ? | i
CC(=O)Oc1cccc(N2C(=O)c3cccc4c([N+](=O)[O-])ccc(c34)C2=O)c1 | i | 5.6µM* | ? | 8.9µM* | 21µM* | i
COc1ccc(C2OC(=O)CC2C(=O)NC2CCCCCC2)cc1OC (centres undefined) | 13µM* | -1% | ? | 1% | 7% | i
CC(C)(C)OC(=O)N1CCc2onc(-c3ccc(Cl)cc3)c2C1=O | i | . | . | . | . | i
CNC(=O)[C@H](C)/C=C(\c1cccnc1)C(NC(=O)OCc1ccccc1)c1ccc(C(=O)OC)cc1 (some centres undefined) | . | 0% | . | -3% | . | .
COc1ccc(/C=N/NC(=O)c2ccncc2)cc1CN1CCOCC1 | i | -1% | -40% | -16% | -21% | i
Cc1cc(C)c2c(=O)[nH]c(=O)n(Cc3ccccc3)c2n1 | 13µM* | 0% | -9% | 0% | 27% | i
CCN(Cc1cc2cc(C)ccc2[nH]c1=O)C(=O)c1cccc(OC)c1 | 9.2µM* | 5% | 6% | ? | 11% | i
CC(C)(C)OC=O | . | 9% | . | 6% | . | .
Cc1[nH]c(=O)c(C(=O)/C=C/c2ccccc2F)c2c1CCCC2 | 6.5µM* | 5.6µM* | 4.1µM* | 5.6µM* | 3.3µM* | 6.5µM*
SMILES | KB-V1 MDR tox | VP16 counter | SW480 rereplic | RORg inh | MCF10A rereplic | KB-3-1 cytotox
Cc1c(C(=O)NCc2cccc(Cl)c2)sc(=O)n1Cc1ccc(C(=O)N(C)C)cc1 | 21µM* | . | . | . | . | ?
COc1ccc(CCNC(=O)CSCc2ccc(C)cc2)cc1OC | 21µM* | . | -5% | . | -6% | i
Cc1ccccc1-n1c(C)nc2ccccc21 | i | 7%[0.365 µM] | -3% | 11µM* | 21% | i
CCCNC(=O)Nc1nc(C(N)c2ccc(OC)cc2)cs1 (centres undefined) | i | . | . | . | . | i
S=c1[nH]c2ccccc2n2cccc12 | i | 5.6µM* | -8% | 0.89µM* | -8% | i
Cc1ccc(Cn2c(C(=O)O)c(CNC3CCCCCC3)c3ccc(C)cc32)cc1 | i | . | . | . | . | i
CCN(Cc1ccccc1)S(=O)(=O)c1ccccc1Br | i | . | -16% | . | ? | i
O=C(O)c1cccc(Cl)c1Cl | . | 2% | . | -1% | . | .
O=C(NNC(=S)NC1CCCCC1)c1cccs1 | 23µM* | -26% | 16% | ? | -1% | i
C=C(C)C1Cc2c(C)nn(-c3cccc4ccccc34)c2C1 (centres undefined) | ? | ? | 3% | 14µM* | ? | ?
CC(C)(C)c1ccc(C(=O)NC(=S)N2CCOCC2)cc1 | i | 1µM* | -3% | 1.1µM* | 11% | i
CC[C@H](C)[C@H](NC(=O)[C@H](CC(C)C)NC(=O)[C@@H](N)CO)C(=O)NCC(=O)N[C@@H](CCCN=C(N)N)C(=O)N[C@@H](CC(C)C)C(=O)O | . | -15% | . | 0% | . | .
CNC(=O)c1ccc(N(Cc2ccccc2C)S(C)(=O)=O)cc1 | ? | 0% | -3% | -5% | -2% | i
Cc1cccc(NC(=S)N=Nc2c(O)[nH]c3ccccc23)c1 | i | 3.5µM* | ? | 1.4µM* | 6.5µM* | i
Cc1ccc(-c2oc3ccccc3c(=O)c2OCC(=O)O)cc1 | i | 4% | -17% | 0% | 10% | i
CCOC(=O)c1sc2nc(C)[nH]c(=S)c2c1C | ? | 0.79µM* | -3% | 0.56µM* | -1% | ?
Cc1ccc(/C=N/Nc2ccccn2)s1 | i | 11µM* | -8% | ? | 4% | ?
Cc1c(Nc2nc3ccccc3nc2NS(=O)(=O)c2cccc(Cl)c2)c(=O)n(-c2ccccc2)n1C | i | 5% | -3% | 27% | ? | i
Cc1ccc2nc(C(O)C(O)c3nc4ccc(C)cc4[nH]3)[nH]c2c1 (centres undefined) | i | 7.9µM* | -13% | 7.1µM* | 1% | i
CC(C)(C)c1ccc(C(=O)NC2(C(F)(F)F)C(=O)Nc3c2c(=O)[nH]c(=O)n3-c2ccccc2)cc1 (centres undefined) | i | . | . | . | . | i
Cc1ccc2nc3cc([N+](=O)[O-])cc([N+](=O)[O-])c3cc2c1 | ? | 2.2µM* | 0.65µM* | ? | ? | ?
COc1ccc(C(=O)CC(=O)C(=O)Nc2ccc([N+](=O)[O-])cc2C)cc1 | ? | 11µM* | -2% | 5.6µM* | 1% | i
Cc1nn(CC(=O)Nc2ccc(S(N)(=O)=O)cc2)c(=O)c2ccccc12 | i | -2% | -3% | -29% | -12% | i
COCc1ccc(C(=O)NC2CCCc3c2cnn3-c2ccc(C)c(C)c2)o1 (centres undefined) | i | 11µM* | 4% | ? | 6% | i
C[N+]1(CC(=O)c2ccccc2)CCc2ccccc2C1 (centres undefined) | i | . | . | . | . | i
